Laboratory results as given in the antibiotic and cytotoxicity screens of Wong et al. (2023).
Hit rate of the full screen: of about 39,000 compounds, about 1,500 (3.8%) were called active. The sample holds actives, similar compounds and a random draw of the others, so the mix is not that of the screen.

The compounds below were run on HSkMC (human skeletal muscle cells) (assay: cytotoxicity call (relative viability < 0.9)). Conditions: 10 µM.

Compound	cytotoxicity call
C[C@@H]1CCCCO[C@@H](CN(C)C(=O)c2ccccc2)[C@@H](C)CN([C@H](C)CO)C(=O)c2cc(NS(=O)(=O)c3ccc(Cl)cc3)ccc2O1	inactive
C[C@@H]1CN([C@H](C)CO)C(=O)Cc2cc(NS(=O)(=O)c3ccc(Cl)cc3)ccc2O[C@H]1CN(C)C(=O)Nc1cccc2ccccc12	inactive
C[C@H](CO)N1C[C@H](C)[C@H](CN(C)S(=O)(=O)c2ccc(C(F)(F)F)cc2)OCc2ccccc2-c2ccccc2C1=O	inactive
C[C@@H]1CN([C@@H](C)CO)C(=O)c2cccc(NS(=O)(=O)c3cccs3)c2O[C@@H]1CN(C)C(=O)Nc1cccc2ccccc12	inactive
C[C@H](CO)N1C[C@H](C)[C@H](CN(C)Cc2ccc(C(=O)Nc3ccccc3N)cc2)Oc2ccc(NC(=O)Nc3ccc(F)cc3)cc2CC1=O	inactive
C[C@H]1CN([C@@H](C)CO)C(=O)c2cc(NC(=O)Nc3ccc(F)cc3)ccc2O[C@H]1CN(C)Cc1ccc(-c2ccccc2)cc1	inactive
C[C@@H]1CCCCO[C@H](CN(C)Cc2ccc(C(F)(F)F)cc2)[C@@H](C)CN([C@@H](C)CO)C(=O)c2cc(NC(=O)NC3CCCCC3)ccc2O1	inactive
C[C@@H]1CN([C@@H](C)CO)C(=O)Cc2cc(NC(=O)Nc3ccc(C(F)(F)F)cc3)ccc2O[C@H]1CN(C)CC1CCCCC1	active
C[C@H]1CN([C@@H](C)CO)C(=O)Cc2cc(NC(=O)c3ccncc3)ccc2O[C@@H]1CN(C)S(=O)(=O)c1ccc(Cl)cc1	inactive
COc1ccc(NC(=O)Nc2ccc3c(c2)CC(=O)N([C@H](C)CO)C[C@@H](C)[C@H](CN(C)Cc2ccc(Cl)c(Cl)c2)O3)cc1	inactive
C[C@H]1CN([C@@H](C)CO)C(=O)Cc2cc(NS(C)(=O)=O)ccc2O[C@H]1CN(C)S(C)(=O)=O	inactive
CCCNC(=O)c1cc2c(c(-c3cccc(-c4cc5ccccc5o4)c3)n1)[C@@H](CCO)N(C(=O)NC(C)C)C2	inactive
O=C(C[C@@H]1C[C@@H]2c3cc(NC(=O)c4ccc5c(c4)OCO5)ccc3O[C@@H]2[C@@H](CO)O1)NCc1ccc(Oc2ccccc2)cc1	active
COc1ccc(-n2nc(CCC(=O)N(C)O)cc2-c2ccc(Cl)cc2)cc1	inactive
Cc1ccc(S(=O)(=O)Nc2ccc3c(c2)C(=O)N([C@H](C)CO)C[C@H](C)[C@H](CN(C)S(=O)(=O)c2ccc(F)cc2)OCCCC[C@H](C)O3)cc1	inactive
COc1ccc(NC(=O)Nc2ccc3c(c2)C(=O)N([C@@H](C)CO)C[C@H](C)[C@H](CN(C)Cc2ccc(C(F)(F)F)cc2)O3)cc1	inactive
Cc1noc(C)c1NC(=O)Nc1ccc2c(c1)C(=O)N([C@@H](C)CO)C[C@H](C)[C@H](CN(C)Cc1ccc3c(c1)OCO3)OCCCC[C@H](C)O2	inactive
C[C@H]1CCCCO[C@@H](CN(C)Cc2ccc(C(F)(F)F)cc2)[C@@H](C)CN([C@@H](C)CO)C(=O)c2cc(NC(=O)Nc3ccc4c(c3)OCO4)ccc2O1	inactive
C[C@H](CO)N1C[C@H](C)[C@@H](CN(C)Cc2ccc(C(F)(F)F)cc2)Oc2ccc(NC(=O)Nc3ccc(F)cc3)cc2C1=O	active
CCCCCCCCc1ccc(-c2ccc(C(=O)O)cc2)cc1	inactive
O=C(O)C[C@](O)(Cc1ccc(O)cc1)C(=O)O	inactive

Compound	cytotoxicity call
COc1ccc(NC(=O)N(C)C[C@@H]2OCCCC[C@H](C)Oc3ccc(NC(=O)Nc4ccc(F)cc4)cc3C(=O)N([C@H](C)CO)C[C@@H]2C)cc1	inactive
Cc1cc(C(=O)Nc2cccc3c2O[C@@H](CN(C)Cc2ccc(C(=O)O)cc2)[C@@H](C)CN([C@@H](C)CO)C3=O)n(C)n1	inactive
COC1=CC(=O)c2ccccc2C1=O	inactive
c1ccc(-c2nn(-c3ccccc3)c3c2cnc2ccccc23)cc1	inactive
C[C@H](CO)N1C[C@H](C)[C@H](CN(C)S(=O)(=O)c2cccc(F)c2)Oc2cc(Br)ccc2S1(=O)=O	inactive
[N-]=[N+]=N[C@]1(CO)O[C@@H](n2ccc(N)nc2=O)[C@H](O)[C@@H]1O	inactive
C[C@H]1CN([C@@H](C)CO)C(=O)Cc2cc(NC(=O)Nc3cc(Cl)cc(Cl)c3)ccc2O[C@H]1CN(C)S(=O)(=O)c1ccc(Oc2ccccc2)cc1	inactive
Nc1ccc(-n2cc(CCC(=O)NO)nn2)cc1	inactive
N=C(N)N/N=C1\CCc2c(C(=N)N)cccc21	active
C[C@H]1CN([C@@H](C)CO)C(=O)c2cc(NS(=O)(=O)c3ccccc3)ccc2O[C@@H]1CN(C)Cc1ccc(-c2ccccc2)cc1	inactive
CC[C@@]1(O)C(=O)OCc2c1cc1n(c2=O)Cc2c-1nc1cc(F)c(C)c3c1c2[C@@H](N)CC3	active
Cc1cc2c(cc1C)N[C@@H](CC(N)=O)C(=O)N2	inactive
C[C@@H]1CN([C@H](C)CO)C(=O)Cc2cc(NS(=O)(=O)c3ccc(F)cc3)ccc2O[C@H]1CN(C)Cc1ccc(-c2ccccc2)cc1	active
CN(C)C1CCN(C(=O)c2cnc(-c3noc4cc(-c5ccccc5C(F)(F)F)ccc34)s2)CC1	inactive
C[C@H]1CN([C@@H](C)CO)C(=O)c2cccc(NC(=O)Nc3ccc4c(c3)OCO4)c2O[C@H]1CN(C)Cc1ccc(-c2ccccc2)cc1	inactive
C[C@H](CO)N1C[C@H](C)[C@H](CN(C)C(=O)Nc2ccc(F)cc2)Oc2c(NC(=O)Nc3ccc(C(F)(F)F)cc3)cccc2C1=O	active
CC(=O)N(C)C[C@@H]1Oc2ncc(C#C[C@@H](C)O)cc2C(=O)N([C@@H](C)CO)C[C@@H]1C	inactive
Cc1ccc(S(=O)(=O)Nc2ccc3c(c2)C(=O)N([C@@H](C)CO)C[C@H](C)[C@@H](CN(C)Cc2ccc(Cl)c(Cl)c2)OCCCC[C@@H](C)O3)cc1	active
C=CCOC(=O)[C@@H]1[C@H]2C(=O)O[C@H](c3ccccc3)[C@H](c3ccccc3)N2[C@H](c2ccccc2OCCO)[C@@]12C(=O)Nc1ccc(I)cc12	inactive
CC12CC3(C)CC(C)(C1)CC(C/N=C/c1ccc(O)cc1)(C2)C3	inactive
COc1ccc(S(=O)(=O)Nc2ccc3c(c2)C(=O)N([C@@H](C)CO)C[C@H](C)[C@@H](CN(C)Cc2ccc(Cl)c(Cl)c2)O3)cc1	active

Compound	cytotoxicity call
Cc1noc(C)c1S(=O)(=O)Nc1ccc2c(c1)C(=O)N([C@@H](C)CO)C[C@@H](C)[C@@H](CN(C)C(=O)Nc1ccc(C(F)(F)F)cc1)OCCCC[C@@H](C)O2	inactive
COc1ccc(S(=O)(=O)N(C)C[C@H]2OCc3cn(nn3)CCCC(=O)N([C@@H](C)CO)C[C@H]2C)cc1	inactive
C[C@@H]1CN([C@@H](C)CO)C(=O)Cc2cc(NC(=O)Nc3ccc(C(F)(F)F)cc3)ccc2O[C@@H]1CN(C)C(=O)Nc1cccc2ccccc12	active
COc1ccc(CN(C)C[C@H]2Oc3ccc(NC(=O)Nc4cccc5ccccc45)cc3CC(=O)N([C@@H](C)CO)C[C@H]2C)cc1	inactive
C[C@H]1CN([C@@H](C)CO)C(=O)Cc2cc(NS(=O)(=O)c3ccc(F)cc3)ccc2O[C@@H]1CN(C)Cc1ccc(-c2ccccc2)cc1	active
COc1cc(/C=C/C(=O)N2CCC=CC2=O)cc(OC)c1OC(=O)CCCCCCCCCCC(=O)Oc1c(OC)cc(/C=C/C(=O)N2CCC=CC2=O)cc1OC	inactive
C[C@H](CO)N1C[C@H](C)[C@H](CN(C)CC2CCCCC2)OCCCC[C@H](C)Oc2ccc(NC(=O)Nc3ccc(C(F)(F)F)cc3)cc2C1=O	active
C[C@@H]1CN([C@H](C)CO)C(=O)c2cccc(NC(=O)CCCCCC(=O)Nc3ccccc3N)c2O[C@H]1CN(C)C(=O)Nc1ccccc1	inactive
C[C@H]1CN([C@@H](C)CO)C(=O)Cc2cc(NS(=O)(=O)c3ccccc3)ccc2O[C@@H]1CN(C)Cc1ccc(Cl)c(Cl)c1	inactive
C[C@@H]1CN([C@@H](C)CO)C(=O)Cc2cc(NC(=O)Nc3ccc4c(c3)OCO4)ccc2O[C@H]1CN(C)Cc1ccc(C(F)(F)F)cc1	inactive
C[C@H](CO)N1C[C@H](C)[C@@H](CN(C)Cc2ccc(Cl)c(Cl)c2)OCCCC[C@H](C)Oc2ccc(NC(=O)Nc3ccc(C(F)(F)F)cc3)cc2C1=O	active
C[C@H](CO)N1C[C@H](C)[C@@H](CN(C)Cc2ccc(Cl)c(Cl)c2)OCCCC[C@H](C)Oc2ccc(NC(=O)c3ccccc3)cc2C1=O	inactive
C[C@H](CO)N1C[C@H](C)[C@H](CN(C)C)Oc2ccc(NC(=O)Cc3cn(C)c4ccccc34)cc2CC1=O	inactive
Nc1ncccc1-c1nc2ccc(-c3ccccc3)nc2n1-c1ccc(C2(N)CCC2)cc1	active
COc1ccc(S(=O)(=O)N[C@H]2C=C[C@H](CC(=O)N3CCC(Cc4ccccc4)CC3)O[C@@H]2CO)cc1	inactive
Cc1ccc(S(=O)(=O)Nc2ccc3c(c2)C(=O)N([C@@H](C)CO)C[C@@H](C)[C@H](CN(C)Cc2ccc(C(F)(F)F)cc2)OCCCC[C@H](C)O3)cc1	inactive
Nc1ncnc2c1ncn2[C@H]1C[C@H](O)[C@@H](CO)O1	inactive
C=CCC[C@@H](Cc1ccc(F)cc1)C(=O)O[C@H](CNC(=O)[C@@H](CC=C)CC(=O)N[C@H](CO)Cc1ccccc1)c1ccccc1	inactive
Cc1ccc(S(=O)(=O)Nc2ccc3c(c2)C(=O)N([C@H](C)CO)C[C@H](C)[C@@H](CN(C)C(=O)CCC(F)(F)F)OCCCC[C@@H](C)O3)cc1	inactive
C[C@H]1CN([C@@H](C)CO)C(=O)c2cccc(NC(=O)Nc3cccc4ccccc34)c2O[C@H]1CN(C)C(=O)Nc1ccc(F)cc1	inactive
C[C@@H]1CN([C@@H](C)CO)C(=O)Cc2cc(NC(=O)Cn3cnnn3)ccc2O[C@@H]1CN(C)CC1CC1	inactive
